GSTO1 counter: blocks human GSTO1 in RBBP9 counter-screen; P78417; recombinant GSTO1, activity-based probe fluorescence polarization; inhibition, % at 5.96 µM; hit rate 1.1% among 300,000;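 active means inhibition above the campaign mean inhibition plus 3 SD, cut at about 35% in these data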;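 further: 0% = GSTO1-1 with DMSO and 100% = wells lacking GSTO1-1 enzyme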
PME-1 inh: PME-1 (human) inhibition. recombinant PME-1, FP-Rh probe fluorescence polarization. inhibition, % at 5.9 µM. hit rate 0.53% among 320,000;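 active means inhibition above the campaign mean of all compounds plus 3 SD, cut at about 26% in these data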;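 further: competitive labeling of PME-1 active site by serine hydrolase directed probe; 0% = PME-1 with DMSO and 100% = wells lacking PME-1 enzyme; inhibitors block probe labeling so polarization falls and inhibition rises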
Target sequence (Q9Y570 whole entry, looked up): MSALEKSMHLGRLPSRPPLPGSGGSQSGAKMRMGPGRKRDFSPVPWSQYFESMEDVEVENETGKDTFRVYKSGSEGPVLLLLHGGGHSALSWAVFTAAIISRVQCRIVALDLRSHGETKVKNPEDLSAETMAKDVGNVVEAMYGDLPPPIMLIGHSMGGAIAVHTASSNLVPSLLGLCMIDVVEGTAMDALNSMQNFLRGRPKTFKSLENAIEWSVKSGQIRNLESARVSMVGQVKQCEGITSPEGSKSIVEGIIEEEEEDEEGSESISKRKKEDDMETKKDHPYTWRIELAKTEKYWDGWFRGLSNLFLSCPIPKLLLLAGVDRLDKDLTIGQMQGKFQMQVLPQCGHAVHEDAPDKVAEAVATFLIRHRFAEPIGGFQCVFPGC
LYPLA2 counter: counter-screen for PME1 inhibitors: inhibitors of human LYPLA2; O95372; recombinant LYPLA2, FP-Rh probe fluorescence polarization; inhibition, % at 5.9 µM; hit rate 0.38% among 320,000; AID 2177;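 active means inhibition above the screen-wide mean plus 3 SD, limit set per campaign, cut at about 26% in these data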;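 further: 0% = LYPLA2 with DMSO and 100% = wells lacking LYPLA2 enzyme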
PAD4 inh: inhibitors of human PAD4; Q9UM07; recombinant PAD4, RCA probe fluorescence polarization; inhibition, % at 6.36 µM; hit rate 0.41% among 330,000; AID 485272;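 active means percent inhibition above a cutoff equal to the mean of all tested compounds plus 3 SD, cut at about 15% in these data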;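 further: 0% = PAD4 with RCA probe and DMSO and 100% = probe without PAD4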
Fam108B counter: counter-screen for RBBP9 inhibitors: inhibitors of mouse Fam108B; recombinant Fam108B, FP-Rh probe fluorescence polarization; AID 1947; hit rate 0.33% among 300,000; inhibition, % at 9.51 µM;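 active means inhibition above the screen mean inhibition plus 3 SD, computed separately per campaign, cut at about 18% in these data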;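 further: inhibitors lower polarization as less probe binds the enzyme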
LYPLA1 counter: counter-screen for PME1 inhibitors: inhibitors of human LYPLA1; O75608; inhibition, % at 5.9 µM; AID 2174; recombinant LYPLA1, FP-Rh probe fluorescence polarization; hit rate 0.16% among 320,000;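 active means inhibition above the mean of all tested compounds plus 3 SD, set per campaign, cut at about 14% in these data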;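 further: inhibitors block serine hydrolase probe labeling of LYPLA1 so polarization falls; 0% = enzyme with DMSO and 100% = wells lacking LYPLA1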
Target sequence (O75608 whole entry, looked up): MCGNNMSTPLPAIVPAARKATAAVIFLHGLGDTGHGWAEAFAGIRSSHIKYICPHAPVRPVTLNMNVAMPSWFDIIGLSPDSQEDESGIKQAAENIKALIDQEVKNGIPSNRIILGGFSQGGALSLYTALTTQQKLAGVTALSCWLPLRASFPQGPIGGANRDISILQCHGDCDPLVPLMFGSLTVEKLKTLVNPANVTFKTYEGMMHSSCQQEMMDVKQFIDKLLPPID
Starred values were filed as active, the others as inactive; . = no result shown. Compounds with a hit are over-represented: about 1.8% of the library has one in this group of screens.

SMILES	GSTO1 counter	PME-1 inh	LYPLA2 counter	PAD4 inh	Fam108B counter	LYPLA1 counter
CC(=O)c1ccc2c(c1)C1C=CCC1C(c1ccc(S(=O)(=O)N3CCOCC3)cc1)N2 (stereo not given)	14.2	2.8	-3.0	-9.6	6.2	-4.9
CC1=NN(c2cccc(F)c2)C(=O)/C1=C/c1ccc(N(C)C)cc1	3.8	3.8	5.2	-2.5	1.7	0.4
O=C(c1ccccc1)c1ccc2nc(-c3ccco3)c(-c3ccco3)nc2c1	60.2*	-5.6	5.6	-13.6	9.2	-2.0
CC(C)c1ccc(-c2nc(N3CCCCC3)[nH]c(=O)c2C#N)cc1	2.2	4.2	-2.4	-2.7	-1.5	0.0
Cc1ccc(C(=O)N2CCN(c3ccc(C(F)(F)F)cn3)CC2)cc1	3.4	-4.5	15.1	-3.5	0.2	4.1
CC1CCCC(NC(=O)COC(=O)c2ccc(Cl)nc2)C1C (stereo not given)	.	1.4	9.3	-0.8	.	2.1
COc1ccc(NC(=O)CSc2nc3nc(-c4cccs4)cc(C(F)(F)F)c3c(=O)[nH]2)c(OC)c1	-9.6	45.7*	-5.5	-5.3	-1.1	-7.9
CCOc1ccc(NC(=O)c2ccc(Cl)c(NC(=O)c3ccco3)c2)cc1	-4.7	-4.4	-0.9	5.3	-3.2	-1.1
COC(=O)c1cc(O)cc(OC)c1Oc1cc(C)cc(O)c1C(=O)O	36.2*	8.1	7.5	-4.4	3.8	2.3
COc1cc(/C=C/c2ccc3cccc(O)c3n2)ccc1O	17.7	33.9*	8.8	-5.1	13.7	6.1
CN(C)c1ccc(NC(=O)CN2C(=O)c3ccccc3C2=O)cc1	3.7	3.1	-3.6	2.3	-1.5	-4.0
O=C(COC(=O)c1ccc(Cl)nc1)c1ccc2c(c1)OCCO2	11.2	4.0	0.3	0.7	-1.5	-3.4
COc1ccc(NC(=O)CCC(=O)OCC(=O)c2ccc(Oc3ccc([N+](=O)[O-])cc3)cc2)cc1	-2.7	1.7	25.8*	-4.5	-2.0	1.5
Nc1nnc(-c2ccco2)s1	-8.5	3.4	-1.9	0.4	2.1	-0.1
Cc1ccc(C(C[N+](=O)[O-])c2c(-c3ccccc3O)[nH][nH]c2=O)cc1 (stereo not given)	35.5*	-0.8	3.9	-6.1	-0.4	-0.3
Cc1ccc(C(=O)N/N=C/c2ccc(-c3ccccc3[N+](=O)[O-])o2)cn1	36.6*	3.0	0.2	-5.9	4.3	1.1
COc1cccc2cc(-c3ccnc(=S)[nH]3)oc12	-12.7	8.0	-3.6	44.6*	1.4	-0.3
COc1ccc(/C(C)=C2/SC(=S)N(CCC(=O)O)C2=O)cc1	1.7	26.7*	1.2	-12.8	-1.3	-1.9
O=C(Nc1ccc2nc(-c3ccco3)c(-c3ccco3)nc2c1)N1CCCCCC1	59.5*	6.7	-3.9	-11.5	40.4*	-15.3
[O-]/C(=C(\C(=S)Nc1cccc2ccccc12)[n+]1ccccc1)c1cccs1	36.6*	6.6	4.1	11.2	12.4	-1.7
CCCCCCn1c(=O)[nH]c2nc3cc(N)ccc3nc2c1=O	-0.1	30.1*	7.5	12.8	6.9	1.5
CCOC(=O)Cc1csc(N/N=C/c2cccc([N+](=O)[O-])c2)n1	-4.9	3.6	1.1	-1.9	0.7	1.6
CCc1ccc(CC(=S)N2CCOCC2)cc1	6.0	1.2	4.3	-1.0	4.6	-1.3
COc1ccc(N2CSC3=C(C#N)C(c4cc(OC)c(OC)cc4OC)CC(=O)N3C2)c(OC)c1 (stereo not given)	38.7*	0.8	-0.3	-9.1	8.9	-5.9
COc1cc(C2Nc3cccc4cccc(c34)N2)ccc1OC(C)=O	53.5*	15.8	-0.8	-5.2	22.1*	-7.8
SMILES	GSTO1 counter	PME-1 inh	LYPLA2 counter	PAD4 inh	Fam108B counter	LYPLA1 counter
CCOC(=O)N1CCN(C(=O)c2ccc3nc(SCc4ccc(F)cc4)n(C)c3c2)CC1	-18.7	-4.3	28.2*	-4.5	1.1	-27.9
CC(C)(C)NC(=O)c1cccc2c1-c1ccccc1C2=O	0.8	-9.7	-2.1	-1.7	-0.9	0.9
O=C(NCCNc1ccc([N+](=O)[O-])cc1)c1cccs1	0.3	-3.2	2.7	-5.5	1.3	2.8
Cn1ncc2c(Nc3cccc(Cl)c3)nc(Nc3cccc(Cl)c3)nc21	-31.5	-33.8	-52.9	-1.9	-33.5	-36.9
Cn1cnc(S(=O)(=O)Nc2ccccc2N2CCOCC2)c1	-9.8	-7.6	-4.9	-3.8	-2.9	-1.8
COc1ccc(OCC(=O)NCCCCCCNC(=O)COc2ccc(OC)cc2)cc1	-5.4	5.2	5.7	3.5	2.8	2.1
CCOc1ccc(NC(=O)Nc2ccc3c(c2)N(C)C(=O)CS3)cc1	4.6	32.7*	-4.0	-2.8	-1.1	-5.0
CCc1ccc(C(=O)CSc2nc3cc(S(=O)(=O)N4CCOCC4)ccc3n2CC)cc1	35.7*	10.4	4.7	-0.3	-3.5	0.9
COc1cc(Cl)ccc1OCc1cc(C(=O)N2C[C@]3(C)C[C@H]2CC(C)(C)C3)no1	-3.8	-0.7	-0.8	3.7	-1.6	0.1
S=C1NCCc2ccc(Cl)cc2C1c1ccccc1 (stereo not given)	2.3	6.5	-5.3	-3.6	-5.8	-4.1
CC(OC(=O)c1cccc(S(=O)(=O)N2CCCCC2)c1)C(=O)NC1CCCCC1C (stereo not given)	4.6	-5.9	-0.2	2.7	-4.3	0.1
COc1ccc(CCNC(=O)c2ccc3nc(N4CCCCC4)sc3c2)cc1OC	1.3	0.3	0.1	-1.4	-1.0	-2.1
O=[N+]([O-])c1cc(C(F)(F)F)cc([N+](=O)[O-])c1NN=C1CCCCC1	37.0*	6.1	1.6	-0.7	7.2	-3.5
CCOC(=O)C1=C(COC(=O)/C=C/c2ccc(O)c(OC)c2)NC(=O)NC1C (stereo not given)	.	5.8	6.1	-1.9	.	-0.5
COc1ccc(NC(=O)C2CCN(C(=O)c3cccs3)CC2)cc1OC	-2.9	31.6*	0.7	1.3	2.2	1.4
O=[N+]([O-])c1cc(C2Nc3cccc4cccc(c34)N2)ccc1Cl	9.8	17.7	-11.4	3.4	1.1	-15.1
COc1ccc(-c2noc(CNS(=O)(=O)c3ccc(NC(C)=O)cc3)n2)cc1	37.0*	-2.0	-3.4	0.4	2.9	-3.8
O=C(CS(=O)(=O)Cc1ccccc1)N1CCN(c2cccc(C(F)(F)F)c2)CC1	-3.4	8.3	7.5	1.0	0.6	2.4
COC(=O)N1C(=O)[C@](c2ccc(OC)cc2)(C(C)C)N1C(=O)OC	-8.3	49.1*	5.4	-1.8	0.0	3.2
CC1CCCCN1S(=O)(=O)c1cnc(Cl)c(Br)c1 (stereo not given)	70.8*	-3.0	1.4	-4.2	-3.0	2.1
CC(C)C(=O)Nc1ccc(S(=O)(=O)N2CCC(c3nc4ccccc4[nH]3)CC2)cc1	0.1	-0.6	5.5	-3.2	-1.2	1.7

Screening data from PubChem.
